Assay results from PubChem BioAssay (NCI).
About 83,000 compounds went through this panel and 20% of them were active in at least one assay; those are over-represented in the sample as a whole.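 For each line, cells grew in 96-well plates with the test compound present at a single concentration for 48 hours.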 Calls of active or inactive are those of the source. The calls were made as follows: active = growth percent below 10; inactive = the rest.

Legend:
Experiment in all cases: NCI-60 one-dose screen, 48 h (100 = growth as untreated, 0 = no growth, -100 = all killed)
Conditions in all cases: 10 µM unless noted
DU-145 prostate = tested on: DU-145 prostate
K-562 leukemia = tested on: K-562 leukemia
MALME-3M melanoma = tested on: MALME-3M melanoma
MDA-MB-231 breast = tested on: MDA-MB-231 breast
RXF 393 renal = tested on: RXF 393 renal
SF-268 CNS = tested on: SF-268 CNS
SF-295 CNS = tested on: SF-295 CNS
SF-539 CNS = tested on: SF-539 CNS
UACC-257 melanoma = tested on: UACC-257 melanoma
M14 melanoma = tested on: M14 melanoma
HCT-15 colon = tested on: HCT-15 colon
HT29 colon = tested on: HT29 colon
SNB-75 CNS = tested on: SNB-75 CNS
SNB-19 CNS = tested on: SNB-19 CNS
U251 CNS = tested on: U251 CNS
PC-3 prostate = tested on: PC-3 prostate
SK-MEL-5 melanoma = tested on: SK-MEL-5 melanoma
UACC-62 melanoma = tested on: UACC-62 melanoma
LOX IMVI melanoma = tested on: LOX IMVI melanoma
SK-MEL-28 melanoma = tested on: SK-MEL-28 melanoma

Measured: growth

O=C(NCCNc1nccc(-c2c(-c3cccc(O)c3)nc3sccn23)n1)c1ccccc1O
active: UACC-62 melanoma 0.528%
inactive: DU-145 prostate 67.2% | K-562 leukemia 40.5% | MALME-3M melanoma 14.6% | MDA-MB-231 breast 48.4% | RXF 393 renal 50.9% | SF-268 CNS 62.5% | SF-295 CNS 46.4% | SF-539 CNS 61.9% | UACC-257 melanoma 14.8% | M14 melanoma 16.7% | HCT-15 colon 54.5% | HT29 colon 49.2% | SNB-75 CNS 40.6% | SNB-19 CNS 90.2% | U251 CNS 61.6% | PC-3 prostate 51.1% | SK-MEL-5 melanoma 22.7% | LOX IMVI melanoma 33.5% | SK-MEL-28 melanoma 41.4%

CCc1ccc(C2=C/C(=C/c3ccc(Cl)cc3)C(=O)N2CCc2ccc(S(N)(=O)=O)cc2)cc1
inactive: DU-145 prostate 43.8% | K-562 leukemia 11% | MALME-3M melanoma 41.5% | MDA-MB-231 breast 43.8% | SF-268 CNS 45.6% | SF-295 CNS 25.9% | SF-539 CNS 56.1% | UACC-257 melanoma 39.4% | M14 melanoma 30.6% | HCT-15 colon 17.7% | SNB-75 CNS 52.5% | SNB-19 CNS 54.6% | U251 CNS 25.1% | PC-3 prostate 11.5% | SK-MEL-5 melanoma 41.4% | UACC-62 melanoma 31.2% | LOX IMVI melanoma 24.3% | SK-MEL-28 melanoma 38.2%
active: RXF 393 renal 7.12% | HT29 colon 6.46%

CCCCCCCCN(CCCCCCCC)CC(O)c1cc(-c2ccccc2)nc2ccc(OC)cc12 (stereo not given)
active: SF-539 CNS 0.739%
inactive: DU-145 prostate 82.6% | K-562 leukemia 52.2% | MALME-3M melanoma 91.3% | MDA-MB-231 breast 63.7% | RXF 393 renal 90.2% | SF-268 CNS 38.3% | SF-295 CNS 93.8% | UACC-257 melanoma 83.2% | M14 melanoma 24.7% | HCT-15 colon 10.7% | HT29 colon 80.1% | SNB-75 CNS 96.4% | SNB-19 CNS 63.2% | U251 CNS 15.7% | PC-3 prostate 32.3% | SK-MEL-5 melanoma 46.5% | UACC-62 melanoma 52.5% | LOX IMVI melanoma 21% | SK-MEL-28 melanoma 100%

CCc1cccc(-c2ccccc2)c1
inactive: DU-145 prostate 110% | K-562 leukemia 109% | MALME-3M melanoma 114% | MDA-MB-231 breast 114% | RXF 393 renal 130% | SF-268 CNS 108% | SF-295 CNS 107% | SF-539 CNS 97.6% | UACC-257 melanoma 99.1% | M14 melanoma 92.6% | HCT-15 colon 103% | HT29 colon 114% | SNB-75 CNS 105% | SNB-19 CNS 107% | U251 CNS 106% | PC-3 prostate 99% | SK-MEL-5 melanoma 111% | UACC-62 melanoma 103% | LOX IMVI melanoma 109% | SK-MEL-28 melanoma 120%

Cn1c(I)c(C#C[Si](C)(C)C)c(=O)[nH]c1=O
inactive: DU-145 prostate 64.3% | SF-295 CNS 96.2% | SF-539 CNS 96.7% | SNB-75 CNS 75.2% | SNB-19 CNS 100% | U251 CNS 51.5% | SK-MEL-5 melanoma 98.3% | UACC-62 melanoma 11.8%
active: K-562 leukemia -71.3% | MALME-3M melanoma -65.9% | MDA-MB-231 breast 9.45% | RXF 393 renal -86.3% | SF-268 CNS -8.38% | UACC-257 melanoma -36.5% | M14 melanoma -50.1% | HCT-15 colon -37.6% | HT29 colon -60% | PC-3 prostate 4.88% | LOX IMVI melanoma -69.9% | SK-MEL-28 melanoma -82%

O=C(NCCNc1nccc(-c2c(-c3cccc(O)c3)nc3sccn23)n1)c1ccccc1
inactive: DU-145 prostate 90.4% | K-562 leukemia 62.7% | MDA-MB-231 breast 80% | RXF 393 renal 62.6% | SF-268 CNS 80.7% | SF-295 CNS 67.4% | SF-539 CNS 73.2% | UACC-257 melanoma 11.3% | M14 melanoma 15.3% | HCT-15 colon 88.4% | HT29 colon 65.4% | SNB-75 CNS 54.4% | SNB-19 CNS 91.1% | U251 CNS 61.9% | PC-3 prostate 68.5% | SK-MEL-5 melanoma 40.2% | LOX IMVI melanoma 23.2% | SK-MEL-28 melanoma 37.8%
active: MALME-3M melanoma 9.31% | UACC-62 melanoma 0.903%

Cc1cn(-c2cc(C(=O)Nc3cccc(-n4ccc5c(NC(=O)c6ccccc6)nccc54)c3)cc(C(F)(F)F)c2)cn1
inactive: MALME-3M melanoma 25.2% | SF-268 CNS 12% | UACC-257 melanoma 40.6% | M14 melanoma 11.9% | SNB-75 CNS 27.2% | SNB-19 CNS 28.9% | PC-3 prostate 18.5% | UACC-62 melanoma 27.1% | SK-MEL-28 melanoma 33.3%
active: DU-145 prostate -9.55% | K-562 leukemia 4.74% | MDA-MB-231 breast 4% | RXF 393 renal -89.8% | SF-295 CNS -12.3% | SF-539 CNS -12.1% | HCT-15 colon 4.61% | HT29 colon -41.2% | U251 CNS -3.87% | SK-MEL-5 melanoma -54.5% | LOX IMVI melanoma 5.46%

COc1ccc(OCC(O)CN2CCN(c3ccc(Cl)cc3)CC2)cc1 (stereo not given)
inactive: DU-145 prostate 112% | K-562 leukemia 105% | MALME-3M melanoma 106% | MDA-MB-231 breast 88.1% | RXF 393 renal 98% | SF-268 CNS 105% | SF-295 CNS 92.1% | SF-539 CNS 95.5% | UACC-257 melanoma 81.9% | M14 melanoma 102% | HCT-15 colon 105% | HT29 colon 98.5% | SNB-75 CNS 84.7% | SNB-19 CNS 85.7% | U251 CNS 94.5% | PC-3 prostate 104% | SK-MEL-5 melanoma 84.3% | UACC-62 melanoma 84.9% | LOX IMVI melanoma 91.4% | SK-MEL-28 melanoma 114%

Cc1cccc(CC(=O)c2ccccc2)n1
inactive: DU-145 prostate 100% | K-562 leukemia 81.8% | MALME-3M melanoma 92.1% | MDA-MB-231 breast 89% | RXF 393 renal 91% | SF-268 CNS 95.5% | SF-295 CNS 85.4% | SF-539 CNS 96.8% | UACC-257 melanoma 92.7% | M14 melanoma 85.5% | HCT-15 colon 93.2% | HT29 colon 82.1% | SNB-75 CNS 84.6% | SNB-19 CNS 88.7% | U251 CNS 89.6% | PC-3 prostate 80.5% | SK-MEL-5 melanoma 96.6% | UACC-62 melanoma 74.7% | LOX IMVI melanoma 76.5% | SK-MEL-28 melanoma 105%

Nn1c(SCC(=O)Nc2cc(Cl)c(Cl)cc2Cl)nnc1-c1cc(F)c(Cl)cc1Cl
inactive: DU-145 prostate 113% | K-562 leukemia 90.2% | MALME-3M melanoma 121% | MDA-MB-231 breast 127% | RXF 393 renal 151% | SF-268 CNS 110% | SF-295 CNS 109% | SF-539 CNS 108% | UACC-257 melanoma 108% | M14 melanoma 96.7% | HCT-15 colon 150% | HT29 colon 110% | SNB-75 CNS 106% | SNB-19 CNS 102% | U251 CNS 114% | PC-3 prostate 97.8% | SK-MEL-5 melanoma 78.4% | UACC-62 melanoma 146% | LOX IMVI melanoma 129% | SK-MEL-28 melanoma 135%

OC[C@@H](O)C(O[C@@H]1O[C@H](CO)[C@H](O)[C@H](O)[C@H]1O)[C@H](O)[C@@H](O)CO (stereo not given in full)
inactive: DU-145 prostate 111% | K-562 leukemia 104% | MALME-3M melanoma 97.6% | MDA-MB-231 breast 97.3% | RXF 393 renal 108% | SF-268 CNS 109% | SF-295 CNS 96.1% | SF-539 CNS 101% | UACC-257 melanoma 106% | M14 melanoma 99.9% | HCT-15 colon 98.2% | HT29 colon 103% | SNB-75 CNS 98.6% | SNB-19 CNS 107% | U251 CNS 97.6% | PC-3 prostate 86.6% | SK-MEL-5 melanoma 106% | UACC-62 melanoma 99.1% | LOX IMVI melanoma 98.8% | SK-MEL-28 melanoma 110%

CNCCCOc1c(Br)cc(CCNC(=O)/C(Cc2cc(Br)c(OC)c(Br)c2)=N/O)cc1Br
active: DU-145 prostate -5.03% | K-562 leukemia -51.2% | MALME-3M melanoma -78% | MDA-MB-231 breast -69.8% | RXF 393 renal -5.85% | SF-268 CNS 4.43% | SF-295 CNS -65.5% | SF-539 CNS -73.9% | UACC-257 melanoma -45.3% | M14 melanoma -76.7% | HCT-15 colon -58.3% | HT29 colon -48.2% | SNB-75 CNS 8.28% | SNB-19 CNS -23% | U251 CNS -84% | PC-3 prostate -40.4% | SK-MEL-5 melanoma -90.2% | UACC-62 melanoma -47% | LOX IMVI melanoma -80.1% | SK-MEL-28 melanoma -64.2%

CCC1(C(N)=O)CC2C=CC1CC2 (stereo not given)
inactive: DU-145 prostate 116% | K-562 leukemia 113% | MALME-3M melanoma 113% | MDA-MB-231 breast 97.8% | RXF 393 renal 108% | SF-268 CNS 110% | SF-295 CNS 102% | SF-539 CNS 102% | UACC-257 melanoma 77.1% | M14 melanoma 91.4% | HCT-15 colon 109% | HT29 colon 106% | SNB-75 CNS 95.9% | SNB-19 CNS 90.2% | U251 CNS 110% | PC-3 prostate 103% | SK-MEL-5 melanoma 98.7% | UACC-62 melanoma 104% | LOX IMVI melanoma 96.2% | SK-MEL-28 melanoma 125%

Nc1nccc2c1ccn2-c1cccc(NC(=O)c2ccc(N3CCOCC3)c(C(F)(F)F)c2)c1
inactive: MALME-3M melanoma 39.8% | SF-268 CNS 21.8% | UACC-257 melanoma 59.2% | M14 melanoma 16% | SNB-75 CNS 23.8% | SNB-19 CNS 31.9% | PC-3 prostate 18% | UACC-62 melanoma 13.8% | SK-MEL-28 melanoma 47.3%
active: DU-145 prostate -0.195% | K-562 leukemia 9.79% | MDA-MB-231 breast 6.1% | RXF 393 renal -75.9% | SF-295 CNS -30.9% | SF-539 CNS 3.23% | HCT-15 colon 9.8% | HT29 colon -47.2% | U251 CNS 8.89% | SK-MEL-5 melanoma -43.7% | LOX IMVI melanoma 5.35%

Nc1nc(=S)ss1
inactive: DU-145 prostate 116% | K-562 leukemia 98.1% | MALME-3M melanoma 111% | MDA-MB-231 breast 112% | RXF 393 renal 101% | SF-268 CNS 108% | SF-295 CNS 102% | SF-539 CNS 111% | UACC-257 melanoma 90.2% | M14 melanoma 101% | HCT-15 colon 91.8% | HT29 colon 105% | SNB-75 CNS 89.3% | SNB-19 CNS 103% | U251 CNS 107% | PC-3 prostate 90.7% | SK-MEL-5 melanoma 110% | UACC-62 melanoma 95.4% | LOX IMVI melanoma 103% | SK-MEL-28 melanoma 113%
